# Results reported in PubChem BioAssay AID588397 (National Center for Advancing Translational Sciences (NCATS), 2011).
# Screen size: about 1,300 compounds; about 1,000 (77%) were called active. Not shown: some 7% with an inconclusive outcome. So high a share suggests a set chosen from earlier hits. The list shows a part of the results. A number with no mark means an inactive call. Calls follow the shape of the dose curve; as a rule, active = well fitted inhibition curve with a large enough effect; inconclusive = small, poorly fitted or top-dose-only effect; inactive = no such curve, though single readings can be large or run the other way.
# Experiment: qHTS of small molecules that selectively kill Giardia lamblia: Hit Validation.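 Also: viability measured as ATP content by luminescence so killing lowers signal; trophozoites exposed to compounds for 48 h anaerobically at 37 °C; nearly all actives have a fitted effect of over 65% in size.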
# Settings: Giardia lamblia trophozoite viability, dose-response; series mostly up to 38.3 µM; activity change, negative = killing: at the top concentration
# Procedure, shortened: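 HTS viability screen: compound-treated trophozoites (100 cells/well) are kept anaerobic at 37 deg C for 48 hrs, and surviving cells are detected through ATP-dependent luminescence.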
# % is scaled to controls: 0 for no effect and ±100 for the full control effect; potency is read from the fitted curve at half-maximal effect.
Structure (SMILES),Potency,"activity change, negative = killing [%]"
O=C(Cc1ccccc1)Nc1nnc(-c2cccs2)s1,1450 nM (active),
Cc1ccnn1CC(=O)N/N=C/c1ccc([N+](=O)[O-])s1,3650 nM (active),
CC(=O)c1ccc(NC(=O)CSc2ccsc2[N+](=O)[O-])cc1,918 nM (active),
O=C(/C=C/c1ccc([N+](=O)[O-])cc1)Nc1ncc([N+](=O)[O-])s1,650 nM (active),
O=C(Nc1ncc([N+](=O)[O-])s1)c1cccc([N+](=O)[O-])c1,290 nM (active),
Cc1ccc(NC(=O)C2CCN(S(=O)(=O)c3cc([N+](=O)[O-])ccc3Cl)CC2)nc1,4600 nM (active),
O=[n+]1c2c(n([O-])c3cc(Br)ccc31)CCC2,2310 nM (active),
Cn1nc(N)c2c(-c3ccc(Cl)cc3)c(C#N)c(N)nc21,2900 nM (active),
CCCCOc1ccc(C(=O)NCC(=O)NCCCn2nc(C)cc2C)cc1,,-2.52
O=C(CCCn1cnc([N+](=O)[O-])n1)Nc1ccc(F)c(Cl)c1,3650 nM (active),
O=C(Cc1c(F)cccc1Cl)Nc1ncc([N+](=O)[O-])s1,206 nM (active),
CCc1nn2c(=O)c(S(=O)(=O)Nc3ccc(Cl)cc3)c(C)nc2s1,,-12.1
Cc1ccccc1N1CCN(Cc2ccc([N+](=O)[O-])o2)CC1,1160 nM (active),
Cc1[nH]c2ccccc2c1C(=O)C(C)OC(=O)c1ccc([N+](=O)[O-])o1 (stereo unspecified),1830 nM (active),
O=C(N/N=C/c1ccc([N+](=O)[O-])o1)c1sc2ccccc2c1Cl,1300 nM (active),
COc1ccc(Cn2cnc([N+](=O)[O-])c2)cc1[N+](=O)[O-],3260 nM (active),
O=C(CN1C(=O)c2ccccc2S1(=O)=O)c1ccc2c(c1)OCCCO2,1030 nM (active),
O=[N+]([O-])c1nn(-c2ccccc2)n(O)c1=NC1CCN(Cc2ccccc2)CC1,365 nM (active),
CN(C(=O)c1ccc(NC(=O)Cc2ccc(NC(=O)C3CCCN(S(=O)(=O)c4cccc([N+](=O)[O-])c4)C3)cc2)cc1)C1CCCC1 (stereo unspecified),,1.44
Cc1cc(C(=O)N/N=C/c2ccc([N+](=O)[O-])s2)c2ccccc2n1,2900 nM (active),
C#CCOCCOCCOCCNc1nc(N2CCN(C(=O)[C@H](CCC(=O)O)n3cc([C@@H](N)CC(N)=O)nn3)CC2)nc(N2CCN(C(=O)[C@H](CCC(=O)O)n3cc([C@@H](N)CC(N)=O)nn3)CC2)n1,,-18.6
N/C(=N\O)c1ccc([N+](=O)[O-])s1,2900 nM (active),
Cc1onc(-c2ccccc2)c1C(=O)N/N=C/c1ccc([N+](=O)[O-])c(O)c1,3260 nM (active),
COc1ccc(/C=C/c2ccc3ccccc3n2)c(OC)c1,2310 nM (active),
O=C(N/N=C/c1ccc([N+](=O)[O-])o1)c1cc2ccccc2o1,516 nM (active),
CC(=O)c1c(C)oc2c1C(=O)c1ccccc1C2=O,4600 nM (active),

Structure (SMILES),Potency,"activity change, negative = killing [%]"
CC(NC(=O)c1ccc([N+](=O)[O-])o1)C1CC2CCC1C2 (stereo unspecified),1450 nM (active),
Cc1ccc(CN=c2c([N+](=O)[O-])nn(-c3cccc(C)c3)n2O)cc1,18300 nM (active),
Cc1c[nH]c(=O)c([N+](=O)[O-])c1,8180 nM (active),
COc1ccc(CCNC(=O)CSc2ccsc2[N+](=O)[O-])cc1OC,516 nM (active),
COc1ccc(S(=O)(=O)Nc2c(O)c3ccccc3oc2=O)cc1,,-9.08
O=C(NCc1cccnc1)c1ccc([N+](=O)[O-])o1,1160 nM (active),
CN=c1scc(-c2ccccc2F)n1/N=C(\C)c1cccnc1,4100 nM (active),
C[C@@H]1CN([C@@H](C)CO)C(=O)c2cccc(NS(=O)(=O)c3cccs3)c2O[C@H]1CN(C)Cc1ccc(C(F)(F)F)cc1,3650 nM (active),
CC12CCC(C(=O)Nc3ncc([N+](=O)[O-])s3)(OC1=O)C2(C)C (stereo unspecified),206 nM (active),
O=c1c2ccccc2sc2ccc(C#CC3(O)CCCCC3)cc12,650 nM (active),
COc1cc(NC(=O)c2ccc([N+](=O)[O-])o2)ccc1NC(=O)c1cccs1,818 nM (active),
Cc1ccc(-c2c(C(=O)N/N=C/C3CC=CCC3)nnn2-c2nonc2N)cc1 (stereo unspecified),,-19.1
COc1ccc(NC(C)C(=O)N/N=C/c2ccc([N+](=O)[O-])s2)cc1 (stereo unspecified),1630 nM (active),
Cc1ccc(CN=c2c([N+](=O)[O-])nn(-c3ccc(Cl)cc3)n2O)cc1,7290 nM (active),
CCOC(=O)c1c(C)oc2c1C(=O)c1ccccc1C2=O,5160 nM (active),
O=[N+]([O-])c1nn(-c2ccc(Cl)cc2)n(O)c1=NCc1ccccc1,9180 nM (active),
Cc1cc(C(=O)N/N=C/c2ccc([N+](=O)[O-])o2)c(C)o1,579 nM (active),
CN(C(=O)CN1CCN(c2ccc([N+](=O)[O-])cn2)CC1)c1ccccc1,4100 nM (active),
O=C(COc1ccccc1)N/N=C/c1ccc([N+](=O)[O-])o1,460 nM (active),
COc1ccc(OC)c(/C=C/c2ccc3ccccc3n2)c1,,-32.6
Cc1nc([N+](=O)[O-])cn1-c1nc2ccccn2c1[N+](=O)[O-],1830 nM (active),
COc1cc(/C=C/c2ccc3cccc(OC)c3n2)c(OC(C)=O)c([N+](=O)[O-])c1,1830 nM (active),
O=[N+]([O-])c1ccc(/C=C/c2ccnc3ccccc23)c([N+](=O)[O-])c1,7290 nM (active),
CC1CCN(c2ccc(NC(=O)c3ccc([N+](=O)[O-])o3)cc2)CC1,1160 nM (active),
CNc1nnc(-c2ccc(N(C)C)cc2)s1,3260 nM (active),
